The source of these data is PubChem BioAssay.

Test [1] can be described thus: compound effects on lung adenocarcinoma cell viability – A549, calcein-AM fluorescence, 48 h, basal, profiling panel (AID 1162). Further: test concentration not given here. The settings on record: higher = more signal.
Test [2] in a line: compound effects on differentiated 3T3-L1 adipocyte viability – cell-based, 3T3-L1 adipocytes, calcein-AM fluorescence, 48 h, basal, profiling panel (AID 1163). Further: test concentration not given here. The settings on record: 3T3-L1 adipocytes viability, higher = more signal.
Test [3] in a line: compound effects on hepatocellular carcinoma cell viability – HepG2, calcein-AM fluorescence, 48 h, basal, profiling panel (AID 1164). Further: test concentration not given here. The note with it: higher = more signal.
Test [4] in a line: compound effects on multiple myeloma cell viability – MM1S, calcein-AM fluorescence, 48 h, basal, profiling panel (AID 1165).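 Further: viability of MM1S multiple myeloma cells under basal unstimulated conditions; test concentration not given here.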 The note with it: higher = more signal.
The nature of test [5]: calcein-AM signal in unstimulated myeloma cells – cell-based, calcein-AM fluorescence, 48 h, PK04 Diversity Set, profiling panel (AID 1166).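 Further: cells grown under basal conditions without added stimulus; test concentration not given here.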 The settings on record: RPMI8226 myeloma viability, higher = more signal.
Test [6] is described as follows: JC-1 mitochondrial signal, unstimulated HepG2 cells – cell-based, JC-1 fluorescence, 24 h, 100 nL compound, profiling panel (AID 1167). Further: test concentration not given here. The settings on record: HepG2 mitochondrial potential, higher = more signal.
Test [7] can be described thus: JC-1 mitochondrial signal, unstimulated adipocytes – cell-based, JC-1 fluorescence, 3T3-L1 adipocytes, 24 h, 100 nL compound, profiling panel (AID 1168). Further: test concentration not given here. The note with it: JC-1 mitochondrial fluorescence, higher = more signal, called active from +8 up or from −8 down.
Test [8] is described as follows: JC-1 mitochondrial signal, unstimulated myeloma cells – cell-based, JC-1 fluorescence, RPMI8226, 24 h, 100 nL compound, profiling panel (AID 1169). Further: test concentration not given here. The settings on record: JC-1 mitochondrial potential fluorescence, higher = more signal.
The nature of test [9]: JC-1 mitochondrial signal, unstimulated MM1S myeloma – cell-based, JC-1 fluorescence, 24 h, 100 nL compound, profiling panel (AID 1170). Further: test concentration not given here. The note with it: MM1S mitochondrial potential, higher = more signal.
Test [10] is described as follows: resazurin metabolic signal in A549 cells – cell-based, resazurin fluorescence, 24 h, PK04 Diversity Set, profiling panel (AID 1171). Further: test concentration not given here. The settings on record: A549 viability, higher = more signal, called active from +8 up or from −8 down. (Resazurin is reduced to fluorescent resorufin, in cell work by metabolically active cells.)
Test [11] in a line: resazurin metabolic signal in HepG2 cells – cell-based, resazurin fluorescence, 24 h, PK04 Diversity Set, profiling panel (AID 1172). Further: test concentration not given here. The note with it: HepG2 viability, higher = more signal.
A short description of test [12]: budding yeast growth changes without added modifier – OD600, strain BY4716, 24 h, basal condition, primary screen (AID 1173). The settings on record: S. cerevisiae BY4716 growth, OD600, 24 h; higher = more signal, called active from +8 up or from −8 down.
A short description of test [13]: viability profiling in MM1S myeloma cells – cell-based, resazurin fluorescence, basal, 24 h, PK04 Diversity Set, profiling panel (AID 1174). Further: test concentration not given here. The note with it: higher = more signal, called active from +8 up or from −8 down.
The target in test [14] is Dihydroorotate dehydrogenase (quinone), mitochondrial (Plasmodium falciparum (isolate 3D7)) (UniProt Q08210). The experiment in a line: inhibition of P. falciparum DHODH – biochemical, C-terminal His tag, absorbance 600 nm, primary screen (AID 1175).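 Further: recombinant parasite enzyme with a five histidine tag at its C terminus; test concentration not given here.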 The note with it: PfDHODH enzyme, DCIP absorbance 600 nm; higher = more signal, called active from +8 up or from −8 down.
Sequence of Dihydroorotate dehydrogenase (quinone), mitochondrial (Plasmodium falciparum (isolate 3D7)) (Q08210 whole entry, looked up): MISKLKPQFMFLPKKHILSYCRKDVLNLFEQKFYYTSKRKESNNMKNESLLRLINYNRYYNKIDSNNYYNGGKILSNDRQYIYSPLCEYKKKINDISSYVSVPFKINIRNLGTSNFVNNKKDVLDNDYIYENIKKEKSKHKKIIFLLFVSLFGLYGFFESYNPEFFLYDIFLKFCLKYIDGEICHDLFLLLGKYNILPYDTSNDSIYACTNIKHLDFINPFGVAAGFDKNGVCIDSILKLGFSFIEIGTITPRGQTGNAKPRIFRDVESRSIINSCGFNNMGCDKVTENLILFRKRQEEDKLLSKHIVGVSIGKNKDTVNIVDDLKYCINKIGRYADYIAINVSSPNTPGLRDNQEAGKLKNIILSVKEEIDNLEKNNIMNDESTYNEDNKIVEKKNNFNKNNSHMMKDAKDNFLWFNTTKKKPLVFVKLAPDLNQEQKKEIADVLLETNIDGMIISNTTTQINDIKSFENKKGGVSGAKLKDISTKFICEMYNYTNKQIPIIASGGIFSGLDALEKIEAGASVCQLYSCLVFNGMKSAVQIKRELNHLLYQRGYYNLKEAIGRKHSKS
The nature of test [15]: inhibition of PAO1 biofilm formation – strain PAO1, LB-PBS medium, absorbance 600 nm, primary screen (AID 1176). Further: test concentration not given here. The note with it: P. aeruginosa PAO1 growth/biofilm, A600, 12 h; higher = more signal.
Test [16] is described as follows: growth modulation of vineyard yeast isolate – strain RM11-1a, OD600, basal, 24 h, primary screen (AID 1177).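 Further: cultures grown under basal conditions with no added stressor; test concentration not given here.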 The note with it: S. cerevisiae RM11-1a growth, OD600, 24 h; higher = more signal, called active from +8 up or from −8 down.
The nature of test [17]: growth of efflux-deficient E. coli DRC39 – strain DRC39, OD650, 24 h, E. coli filamentation inducers, primary screen (AID 1178).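 Further: growth measured as culture turbidity by optical density at 650 nm; test concentration not given here.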 The settings on record: E. coli DRC39 acrAB, higher = more signal, called active from +8 up or from −8 down.
A short description of test [18]: growth of efflux-deficient E. coli DRC39 – strain DRC39, OD650, 48 h, E. coli filamentation inducers, primary screen (AID 1179).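 Further: screen aims at cell division blockers that make cells filament.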 The settings on record: E. coli DRC39 delta-acrAB growth, higher = more signal, called active from +8 up or from −8 down.
Test [19] in a line: viability profiling in RPMI8226 myeloma cells – cell-based, resazurin fluorescence, basal, 24 h, PK04 Diversity Set, profiling panel (AID 1180).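 Further: RPMI8826 multiple myeloma cell line at 5000 cells per well; test concentration not given here.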 The note with it: higher = more signal.
Test [20] addresses E3 ubiquitin-protein ligase XIAP (Homo sapiens) (UniProt P98170). The experiment in a line: small molecules binding XIAP protein – biophysical, small-molecule microarray, fluorescence 635 nm, primary screen (AID 1181).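 Further: score merges 667 nm emission and signal to noise over triplicate slides.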 The settings on record: higher = more signal.

Calls of active or inactive are those of the source. Unless noted, how the calls were made is not given here.

Sequence of E3 ubiquitin-protein ligase XIAP (Homo sapiens) (P98170 whole entry, looked up): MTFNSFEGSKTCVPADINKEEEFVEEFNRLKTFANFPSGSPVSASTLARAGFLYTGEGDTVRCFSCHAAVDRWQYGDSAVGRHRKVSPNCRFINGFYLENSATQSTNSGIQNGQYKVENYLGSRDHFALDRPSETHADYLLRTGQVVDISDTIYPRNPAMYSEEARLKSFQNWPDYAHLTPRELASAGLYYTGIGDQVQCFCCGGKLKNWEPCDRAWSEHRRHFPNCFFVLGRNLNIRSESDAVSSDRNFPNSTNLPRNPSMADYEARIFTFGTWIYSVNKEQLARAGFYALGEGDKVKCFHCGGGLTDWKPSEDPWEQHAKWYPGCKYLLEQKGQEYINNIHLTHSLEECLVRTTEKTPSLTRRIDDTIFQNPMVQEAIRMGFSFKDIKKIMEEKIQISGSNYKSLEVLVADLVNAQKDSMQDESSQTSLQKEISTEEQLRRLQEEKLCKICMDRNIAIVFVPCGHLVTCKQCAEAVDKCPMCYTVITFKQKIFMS

`COc1cc2c(cc1OC)CN(C(=O)[C@@H]1[C@H]3C(=O)O[C@H](c4ccccc4)[C@H](c4ccccc4)N3[C@H](c3ccc(OCCO)cc3)[C@@]13C(=O)Nc1ccccc13)CC2`: the z-score in test [1] is 1.47; in [2], 1.04; in [3], 1.35; in test [4], 0.48; in test [5], 0.834; in test [6], -0.221. Besides, the z-score was 0.876 (inactive) in test [7]; -0.592 in [8]; -1.17 in [9]; 0.319 (inactive) in [10]; -0.44 in test [11]; 1.39 (inactive) in test [12]. The z-score in test [13] was -1.54 (inactive); in test [15] it was 3.15 (inactive); in test [16], 4.05 (inactive); in test [17] it was 0.144 (inactive); in test [18], 0.919 (inactive); in [19], -0.0976. In addition, the composite z-score in test [14] is -1.09 (inactive); in [20], -0.0763.

For `COC(=O)[C@@]1(Cc2ccc(OC)cc2)[C@H]2c3cc(C(=O)N(C)C)n(CCO)c3C[C@H]2CN1C(=O)c1ccccc1`, the z-score in test [1] was -1.58; in test [2], 0.611; in [3], -0.516; in test [4] it was -1.25; in test [5], -0.755; in [6], -0.133. The z-score in [7] was -1.36 (inactive); in [8], -0.577; in test [9], -0.327; in test [10], -0.0699 (inactive); in test [11], -0.822; in test [12] it was 0.474 (inactive). Besides, the z-score in test [13] was -1.23 (inactive); in test [15], 0.33 (inactive); in [16] it was -0.562 (inactive); in test [17], -0.748 (inactive); in [18] it was -0.173 (inactive); in test [19], -0.915. Further, the composite z-score is -0.462 (inactive) in test [14] and 0.0223 in [20].

On to `COC(=O)c1c2oc(c1C(=O)OC)C(=O)N(Cc1ccccc1)Cc1cn(nn1)C[C@H](Cc1ccccc1)NC(=O)N[C@H](CO)CC2`, for which the z-score in test [1] is 2.05; in test [2], 0.92; in [3], 0.377; in [4], 1.18; in test [5], 1.75; in test [6], 1.9. Moreover, the z-score was -0.397 (inactive) in [7]; -0.201 in [8]; -0.62 in test [9]; 1.27 (inactive) in test [10]; 1.18 in [11]; -1.78 (inactive) in [12]. The z-score in test [13] is 0.312 (inactive); in [15] it was 0.231 (inactive); in [16], -1.38 (inactive); in test [17] it was 1.33 (inactive); in [18], 1.89 (inactive); in [19], 1.16. The composite z-score is -0.519 (inactive) in [14] and 0.725 in test [20].

As for `C=C(/C(=C/C[C@H](OC(C)=O)c1cccc(OCCO)c1)c1cnc2ccccc2c1)C(C)C`, the z-score is 0.336 in test [1]; 0.811 in [2]; 0.0181 in test [3]; -0.861 in [4]; 0.0738 in test [5]; 1.28 in test [6]. The z-score in test [7] was 0.224 (inactive); in test [8], 0.649; in test [9], -0.105; in test [10], 0.236 (inactive); in test [11], -0.196; in test [12], 0.644 (inactive). The z-score in test [13] is -0.0992 (inactive); in test [15], -0.0099 (inactive); in test [16], 1.51 (inactive); in test [17] it was 0.636 (inactive); in [18], 0.363 (inactive); in test [19] it was 0.573. The composite z-score is -5.52 (inactive) in test [14] and -0.0773 in test [20].
